Experimental data: article PMC5540273 (PLoS ONE, 2017)

The molecules below were run on T1, p38-gamma. Settings: concentration: 1 μM, replicates: in singlicate; n = 1.
T1 construct: gene MAPK12
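Note: KINOMEscan kinase panel screen.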

Compound | %Inh
Nc1n[nH]c2cnc(-c3ccccc3)cc12 [SB-642124] | 0%
CN(c1ccc(NC(=O)Nc2cc(C(F)(F)F)ccc2F)cc1)c1ccnc(Nc2ccc(S(N)(=O)=O)cc2)n1 [GW809893] | 85%
CC(C)c1nc(-c2cccc(NS(=O)(=O)c3c(F)cccc3F)c2F)c(-c2ccnc(Nc3ccc(N4CCOCC4)nc3)n2)s1 [GSK2008607] | 0%
O=C(Nc1cccc(-c2nn3ncccc3c2-c2ccnc(Nc3ccccc3)n2)c1)c1c(F)cccc1F [GSK198271] | 0%
O=C(Nc1ccccc1F)NC1CCN(c2ccnc(Nc3ccc(F)cc3)n2)CC1 [GSK1379800] | 0%
Cl.c1ccc(-c2ccc3c(Nc4ccc5[nH]ccc5c4)ccnc3c2)nc1 [GW440138] | 0%
COc1ccc(CNC(=O)NC2CCN(c3ccnc(Nc4ccc(F)cc4)n3)CC2)cc1 [GSK1379788] | 0%
CN(C)Cc1ccc(-c2ccc3c(Nc4ccc(Oc5ccccn5)cc4)ccnc3c2)o1 [GW567148] | 0%
CNC(=O)c1ccccc1Nc1nc(Nc2ccc(N3CCOCC3)cc2)ncc1Cl.Cl [GSK1576028] | 13%
CCS(=O)(=O)c1ccc(OC)c(Nc2nccc(-c3c(-c4cccc(NC(=O)c5c(F)cccc5F)c4)nn4ncccc34)n2)c1 [GSK326180] | 0%
c1ccc(Oc2ccc(Nc3ccnc4cc(-c5ccc(CNCCN6CCOCC6)o5)ccc34)cc2)nc1 [GW567145] | 0%
Cc1ccc(C)c(NC(=O)NC2CCN(c3ccnc(Nc4ccc(F)cc4)n3)C2)c1 (stereo not shown) [GSK1379720] | 16%
CCn1c(-c2nonc2N)nc2c(C#CC(C)(C)O)ncc(OCCCCN)c21.O=C(O)C(F)(F)F.O=C(O)C(F)(F)F [GSK507274] | 0%
COc1cc2c(cc1OCCN1CCNCC1)ncc1c3ccc(C#N)cc3[nH]c21 | 30%
COc1cccc(C(=O)Nc2cccc(Oc3ccc4nc(NC(=O)C5CC5)cn4n3)c2)c1 | 39%
FC(F)(F)c1ccc(/C=C/c2cncnc2Nc2ccc3[nH]c(Cc4ccccc4)nc3c2)cc1 [GW709199] | 35%
Cc1cccc(Nc2nc(N[C@H]3CCNC3)ncc2C(N)=O)c1.Cl [GSK2197149] | 0%
NCCCC(NC(=O)c1cc(Br)c(-c2ccnc3[nH]ccc23)s1)c1ccccc1.O=C(O)C(F)(F)F.O=C(O)C(F)(F)F (stereo not shown) [GSK1287544] | 10%
CC(C)(C)c1ccc2nccc(Nc3cccc(O)c3)c2c1 [GW856795] | 18%

Compound | %Inh
c1ccc(-c2n[nH]cc2Nc2ccnc3ccccc23)nc1 [GW694077] | 0%
COc1cccc(NC(=O)NC2CCN(c3ccnc(Nc4cc(OC)c(OC)c(OC)c4)n3)C2)c1 (stereo not shown) [GSK1379763] | 4%
COC(=O)Nc1nc2ccc(Oc3ccc(NC(=O)Nc4cc(C(F)(F)F)ccc4F)cc3)cc2n1C.Cl [GW692089] | 44%
COc1cccc(C2=C(Nc3ccc(Cl)c(C(=O)O)c3)C(=O)NC2=O)c1 [SB-390769] | 100%
COc1cc(Nc2nccc(-c3c(-c4cccc(NC(=O)c5c(F)cccc5F)c4)nn4ccccc34)n2)cc(OC)c1OC [GSK323521] | 42%
Cn1cc(-c2[nH]c3cc(NC(=O)[C@H](N)C4CCCCC4)cc4c3c2C=NNC4=O)cn1 | 7%
Nc1ncc(-c2cccnc2)c2scc(-c3ccc4c(c3)CCN4C(=O)Cc3ccccc3)c12 [GSK683281] | 0%
CCCCc1nn2ncccc2c1-c1ccnc(Nc2ccc(N3CCN(C)CC3)cc2)n1 [GW684941] | 0%
O=C(Nc1n[nH]c2cc(-c3ccoc3)ccc12)C1CC1 [SB-738481] | 1%
Cl.c1ccc(-c2ccc3c(Nc4ccc5[nH]ncc5c4)ccnc3c2)nc1 [GW440137] | 14%
Cn1cc(-c2ccc3c(c2)CCN3C(=O)Cc2cccc(Cl)c2)c2c(N)ncnc21 [GSK2606590] | 29%
COc1cccc(-c2ccc3c(NC(=O)C4CC4)n[nH]c3n2)c1 [SB-710903] | 0%
Nc1ncc(-c2ccc3nccc(-c4ccncc4)c3c2)cc1S(=O)(=O)N1CCOCC1 [GSK1627798] | 0%
COc1cc(Nc2nccc(N3CCC(NC(=O)Nc4cccc(C(C)=O)c4)C3)n2)cc(OC)c1OC (stereo not shown) [GSK1379753] | 0%
COCCOCCOc1cc2ncc3c4ccc(C#N)cc4[nH]c3c2cc1OC | 23%
COc1ccc(Nc2nccc(NCCNC(=O)c3cc4ccccc4s3)n2)cc1 [GSK1379896] | 5%
COC(=O)Nc1nc2cc(Oc3ccc(NC(=O)Nc4cc(C(F)(F)F)ccc4F)cn3)ccc2[nH]1.Cl.Cl [GW681170] | 42%
O=C(Nc1n[nH]c2nc(-c3ccc(O)cc3)ccc12)C1CC1 [SB-710363] | 20%
